Data: the supplement of paper PMC8728848
The entries come from a sample that favours the strongest signals as a whole.

What was measured:
Assay in all cases: glycan array binding signal (z-score within array); higher = stronger binding
Details in all cases: glycan notation: IUPAC condensed, linker removed
[1] = target: Fuc(a1-2)Gal(b1-4)GlcNAc(b1-2)Man(a1-3)[Fuc(a1-2)Gal(b1-4)GlcNAc(b1-2)Man(a1-6)]Man(b1-4)GlcNAc(b1-4)[Fuc(a1-6)]GlcNAc
Procedure, shortened: (§1)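 Glycan array data were curated from 3228 arrays in the Consortium for Functional Glycomics database and kept only where the protein sequence was available. Glycan names were converted to IUPAC-condensed notation, and columns mapping to the same glycan were averaged. The binding signal is a within-array Z-score, averaged across arrays of the same protein sequence at different concentrations or buffers and across linkers. Negative Z-scores can be read as non-binding.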

[2] = target: Fuc(a1-2)[Gal(a1-3)]Gal(b1-3)GalNAc
Procedure, shortened: as §1

[3] = target: Fuc(a1-2)[Gal(a1-3)]Gal(b1-4)GlcNAc(b1-2)Man
Procedure, shortened: as §1

[4] = target: Fuc(a1-2)[GalNAc(a1-3)]Gal(b1-3)GalNAc(a1-3)[Fuc(a1-2)]Gal(b1-4)GlcNAc
Procedure, shortened: as §1

[5] = target: Fuc(a1-2)[GalNAc(a1-3)]Gal(b1-4)GlcNAc
Procedure, shortened: as §1

[6] = target: Fuc(a1-2)[GalNAc(a1-3)]Gal(b1-4)GlcNAc(b1-2)Man
Procedure, shortened: as §1

[7] = target: Fuc(a1-2)[GalNAc(a1-3)]Gal(b1-4)GlcNAc(b1-2)Man(a1-3)[Fuc(a1-2)[GalNAc(a1-3)]Gal(b1-4)GlcNAc(b1-2)Man(a1-6)]Man(b1-4)GlcNAc(b1-4)GlcNAc
Procedure, shortened: as §1

[8] = target: Fuc(a1-2)[GalNAc(a1-3)]Gal(b1-4)GlcNAc(b1-3)Gal(b1-4)GlcNAc
Procedure, shortened: as §1

[9] = target: Fuc(a1-2)[GalNAc(a1-3)]Gal(b1-4)GlcNAc(b1-3)Gal(b1-4)GlcNAc(b1-3)Gal(b1-4)GlcNAc
Procedure, shortened: as §1

[10] = target: Fuc(a1-3)[Gal(b1-4)]GlcNAc
Procedure, shortened: as §1

Gal(a1-3)Gal = target: Gal(a1-3)Gal
Procedure, shortened: as §1

[11] = target: Gal(a1-3)Gal(b1-3)[Fuc(a1-4)]GlcNAc(b1-2)Man(a1-3)[Gal(a1-3)Gal(b1-3)[Fuc(a1-4)]GlcNAc(b1-2)Man(a1-6)]Man(b1-4)GlcNAc(b1-4)GlcNAc
Procedure, shortened: as §1

Gal(a1-3)Gal(b1-4)GlcNAc = target: Gal(a1-3)Gal(b1-4)GlcNAc
Procedure, shortened: as §1

[12] = target: Gal(a1-3)Gal(b1-4)GlcNAc(b1-3)GalNAc
Procedure, shortened: as §1

[13] = target: Gal(a1-4)Gal(b1-3)GlcNAc(b1-2)Man(a1-3)[Gal(a1-4)Gal(b1-3)GlcNAc(b1-2)Man(a1-6)]Man(b1-4)GlcNAc(b1-4)GlcNAc
Procedure, shortened: as §1

Gal(a1-4)Gal(b1-4)Glc = target: Gal(a1-4)Gal(b1-4)Glc
Procedure, shortened: as §1

[14] = target: Gal(b1-3)GalNAc(b1-4)Gal(b1-4)Glc
Procedure, shortened: as §1

[15] = target: Gal(b1-3)GlcNAc(a1-3)Gal(b1-4)GlcNAc
Procedure, shortened: as §1

[16] = target: Gal(b1-3)GlcNAc(b1-3)Gal(b1-4)GlcNAc(b1-3)Gal(b1-4)GlcNAc(b1-2)[Gal(b1-3)GlcNAc(b1-3)Gal(b1-4)GlcNAc(b1-3)Gal(b1-4)GlcNAc(b1-6)]Man(a1-6)[Gal(b1-3)GlcNAc(b1-3)Gal(b1-4)GlcNAc(b1-3)Gal(b1-4)GlcNAc(b1-2)Man(a1-3)]Man(b1-4)GlcNAc(b1-4)[Fuc(a1-6)]GlcNAc
Procedure, shortened: as §1

[17] = target: Gal(b1-3)GlcNAc(b1-6)[Gal(b1-3)]GalNAc
Procedure, shortened: as §1

Gal(b1-3)GlcNAc6S = target: Gal(b1-3)GlcNAc6S
Procedure, shortened: as §1

[18] = target: Gal(b1-3)[Neu5Ac(b2-6)]GalNAc
Procedure, shortened: as §1

Gal(b1-4)Gal = target: Gal(b1-4)Gal
Procedure, shortened: as §1

[19] = target: Gal(b1-4)GlcNAc(b1-2)Man(a1-3)Man(b1-4)GlcNAc(b1-4)GlcNAc
Procedure, shortened: as §1

[20] = target: Gal(b1-4)GlcNAc(b1-2)Man(a1-3)[Gal(b1-4)GlcNAc(b1-2)Man(a1-6)]Man(b1-4)GlcNAc(b1-4)GlcNAc
Procedure, shortened: as §1

[21] = target: Gal(b1-4)GlcNAc(b1-2)[Gal(b1-4)GlcNAc(b1-4)]Man(a1-3)[GlcNAc(b1-4)][Gal(b1-4)GlcNAc(b1-2)[Gal(b1-4)GlcNAc(b1-6)]Man(a1-6)]Man(b1-4)GlcNAc(b1-4)GlcNAc
Procedure, shortened: as §1

[22] = target: Gal(b1-4)GlcNAc(b1-3)Gal(b1-4)GlcNAc(b1-2)[Gal(b1-4)GlcNAc(b1-3)Gal(b1-4)GlcNAc(b1-6)]Man(a1-6)[Gal(b1-4)GlcNAc(b1-3)Gal(b1-4)GlcNAc(b1-2)Man(a1-3)]Man(b1-4)GlcNAc(b1-4)[Fuc(a1-6)]GlcNAc
Procedure, shortened: as §1

Gal3S6S(b1-4)GlcNAc6S = target: Gal3S6S(b1-4)GlcNAc6S
Procedure, shortened: as §1

Gal6S(b1-3)GlcNAc = target: Gal6S(b1-3)GlcNAc
Procedure, shortened: as §1

[23] = target: GalNAc(a1-3)GalNAc(b1-3)Gal(a1-4)Gal(b1-4)Glc
Procedure, shortened: as §1

GalNAc(b1-3)GlcNAc = target: GalNAc(b1-3)GlcNAc
Procedure, shortened: as §1

GalNAc(b1-4)GlcNAc = target: GalNAc(b1-4)GlcNAc
Procedure, shortened: as §1

[24] = target: GalNAc(b1-4)GlcNAc(b1-2)Man
Procedure, shortened: as §1

[25] = target: GalNAc(b1-4)GlcNAc(b1-3)GalNAc(b1-4)GlcNAc
Procedure, shortened: as §1

GalNAc(b1-4)GlcNAc6S = target: GalNAc(b1-4)GlcNAc6S
Procedure, shortened: as §1

GalNAc6S(b1-4)GlcNAc = target: GalNAc6S(b1-4)GlcNAc
Procedure, shortened: as §1

[26] = target: GlcNAc(b1-2)Man(a1-3)[GlcNAc(b1-4)][GlcNAc(b1-2)Man(a1-6)]Man(b1-4)GlcNAc(b1-4)[Fuc(a1-6)]GlcNAc
Procedure, shortened: as §1

[27] = target: GlcNAc(b1-3)Gal(b1-4)GlcNAc(b1-3)Gal(b1-4)GlcNAc(b1-3)Gal(b1-4)GlcNAc(b1-2)Man(a1-3)[GlcNAc(b1-3)Gal(b1-4)GlcNAc(b1-3)Gal(b1-4)GlcNAc(b1-3)Gal(b1-4)GlcNAc(b1-2)Man(a1-6)]Man(b1-4)GlcNAc(b1-4)[Fuc(a1-6)]GlcNAc
Procedure, shortened: as §1

[28] = target: GlcNAc(b1-3)Gal(b1-4)GlcNAc(b1-3)Gal(b1-4)GlcNAc(b1-3)GalNAc
Procedure, shortened: as §1

GlcNAc(b1-3)GalNAc = target: GlcNAc(b1-3)GalNAc
Procedure, shortened: as §1

GlcNAc(b1-4)GlcNAc = target: GlcNAc(b1-4)GlcNAc
Procedure, shortened: as §1

[29] = target: GlcNAc6S(b1-3)Gal(b1-4)GlcNAc
Procedure, shortened: as §1

Kdn(a2-3)Gal(b1-4)Glc = target: Kdn(a2-3)Gal(b1-4)Glc
Procedure, shortened: as §1

Kdn(a2-6)Gal(b1-4)GlcNAc = target: Kdn(a2-6)Gal(b1-4)GlcNAc
Procedure, shortened: as §1

[30] = target: Man(a1-2)Man(a1-6)[Man(a1-3)]Man(a1-6)[Man(a1-2)Man(a1-2)Man(a1-3)]Man
Procedure, shortened: as §1

Man(a1-6)Man = target: Man(a1-6)Man
Procedure, shortened: as §1

[31] = target: Neu5Ac(a2-3)Gal(b1-3)GalNAc6S
Procedure, shortened: as §1

[32] = target: Neu5Ac(a2-3)Gal(b1-4)GlcNAc(b1-2)Man(a1-3)[GlcNAc(b1-4)][Neu5Ac(a2-3)Gal(b1-4)GlcNAc(b1-2)Man(a1-6)]Man(b1-4)GlcNAc(b1-4)GlcNAc
Procedure, shortened: as §1

[33] = target: Neu5Ac(a2-6)Gal(b1-4)GlcNAc(b1-2)[Neu5Ac(a2-6)Gal(b1-4)GlcNAc(b1-6)]Man(a1-6)[Neu5Ac(a2-6)Gal(b1-4)GlcNAc(b1-2)Man(a1-3)][GlcNAc(b1-4)]Man(b1-4)GlcNAc(b1-4)GlcNAc
Procedure, shortened: as §1

[34] = target: Neu5Ac(a2-6)Gal(b1-4)GlcNAc(b1-3)Gal(b1-4)GlcNAc(b1-3)Gal(b1-4)GlcNAc(b1-2)Man(a1-3)[Neu5Ac(a2-6)Gal(b1-4)GlcNAc(b1-3)Gal(b1-4)GlcNAc(b1-3)Gal(b1-4)GlcNAc(b1-2)Man(a1-6)]GalNAc
Procedure, shortened: as §1

[35] = target: Neu5Ac(a2-6)Gal(b1-4)GlcNAc(b1-3)[Neu5Ac(a2-6)Gal(b1-4)GlcNAc(b1-6)]GalNAc
Procedure, shortened: as §1

[36] = target: Neu5Ac(b2-6)Gal(b1-4)GlcNAc
Procedure, shortened: as §1

B1: rCNL (Clitocybe nebularis), B2ZRS9 (protein)
chain: SITPGTYNITNVAYTNRLIDLTGSNPAENTLIIGHHLNKTPSGYGNQQWTLVQLPHTTIYTMQAVNPQSYVRVRDDNLVDGAALVGSQQPTPVSIESAGNSGQFRIKIPNLGLALTLPSDANSTPIVLGEVDETSTNQLWAFESVSAV
- glycan array binding signal (z-score) [1]: -0.116
- glycan array binding signal (z-score) [2]: -0.222
- glycan array binding signal (z-score) [3]: -0.215
- glycan array binding signal (z-score) [4]: 2.47
- glycan array binding signal (z-score) [5]: 3.08
- glycan array binding signal (z-score) [6]: 3.12
- glycan array binding signal (z-score) [7]: 4
- glycan array binding signal (z-score) [8]: 3.46
- glycan array binding signal (z-score) [9]: 3.25
- glycan array binding signal (z-score) [10]: -0.299
- glycan array binding signal (z-score) (Gal(a1-3)Gal): -0.297
- glycan array binding signal (z-score) [11]: -0.27
- glycan array binding signal (z-score) (Gal(a1-3)Gal(b1-4)GlcNAc): -0.098
- glycan array binding signal (z-score) [12]: -0.129
- glycan array binding signal (z-score) [13]: -0.187
- glycan array binding signal (z-score) (Gal(a1-4)Gal(b1-4)Glc): -0.261
- glycan array binding signal (z-score) [14]: -0.287
- glycan array binding signal (z-score) [15]: -0.21
- glycan array binding signal (z-score) [16]: -0.203
- glycan array binding signal (z-score) [17]: -0.215
- glycan array binding signal (z-score) (Gal(b1-3)GlcNAc6S): -0.226
- glycan array binding signal (z-score) [18]: -0.305
- glycan array binding signal (z-score) (Gal(b1-4)Gal): -0.215
- glycan array binding signal (z-score) [19]: -0.275
- glycan array binding signal (z-score) [20]: -0.13
- glycan array binding signal (z-score) [21]: -0.041
- glycan array binding signal (z-score) [22]: -0.147
- glycan array binding signal (z-score) (Gal3S6S(b1-4)GlcNAc6S): -0.283
- glycan array binding signal (z-score) (Gal6S(b1-3)GlcNAc): -0.224
- glycan array binding signal (z-score) [23]: -0.001
- glycan array binding signal (z-score) (GalNAc(b1-3)GlcNAc): 4.24
- glycan array binding signal (z-score) (GalNAc(b1-4)GlcNAc): 6.23
- glycan array binding signal (z-score) [24]: 6.09
- glycan array binding signal (z-score) [25]: 7.74
- glycan array binding signal (z-score) (GalNAc(b1-4)GlcNAc6S): 4.96
- glycan array binding signal (z-score) (GalNAc6S(b1-4)GlcNAc): 7.28
- glycan array binding signal (z-score) [26]: -0.228
- glycan array binding signal (z-score) [27]: -0.217
- glycan array binding signal (z-score) [28]: -0.218
- glycan array binding signal (z-score) (GlcNAc(b1-3)GalNAc): -0.286
- glycan array binding signal (z-score) (GlcNAc(b1-4)GlcNAc): -0.304
- glycan array binding signal (z-score) [29]: -0.273
- glycan array binding signal (z-score) (Kdn(a2-3)Gal(b1-4)Glc): -0.301
- glycan array binding signal (z-score) (Kdn(a2-6)Gal(b1-4)GlcNAc): -0.285
- glycan array binding signal (z-score) [30]: -0.296
- glycan array binding signal (z-score) (Man(a1-6)Man): -0.294
- glycan array binding signal (z-score) [31]: -0.232
- glycan array binding signal (z-score) [32]: -0.226
- glycan array binding signal (z-score) [33]: -0.222
- glycan array binding signal (z-score) [34]: -0.13
- glycan array binding signal (z-score) [35]: -0.221
- glycan array binding signal (z-score) [36]: -0.31
